NPC1 prom act: qHTS Assay for NPC1 Promoter Activators; Huh7 NPC1 promoter luciferase reporter, 24 h; Potency, µM (series often up to 9.22 µM), usual class: activators; 320,000 compounds, 2.4% hits; also: nearly all actives have a fitted effect of over 60% in size
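Cells: Huh7 expressing luciferase under the NPC1 promoter, 1500/well. Seeded 2 h, compound added, incubated 24 h at 37 °C. Luciferase reagent, 10 min ambient, then luminescence.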
SMN2 splice enh: qHTS Assay for Enhancers of SMN2 Splice Variant Expression | HEK293 SMN2-luciferase splicing reporter, luminescence, 30-36 h | Potency, µM (top dose mostly 46.1 µM), usual class: activators | 210,000 compounds, 2.8% hits | AID 1458, 2008; also: nearly all actives have a fitted effect of over 55% in size
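HEK293 cells carry an SMN2 minigene-luciferase reporter in which exon 7 inclusion puts luciferase in frame. Cells were seeded at 2000 cells/well, attached for 10-12 hours, then exposed to compounds for 30-36 hours at 37C before ONE-Glo luminescence.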
FLuc counter: qHTS profiling assay for firefly luciferase inhibitor/activator using purifed enzyme and Km concentrations of substrates (counterscreen for miR-21 project). Luciferin 4-monooxygenase (Photinus pyralis), P08659. purified FLuc, Km substrates, luminescence inhibition. Potency, µM (highest dose often 57.5 µM), actives largely listed as inhibitors. 360,000 compounds, 6.9% hits; also: nearly all actives have a fitted effect of over 55% in size
Target sequence (P08659 whole entry, looked up): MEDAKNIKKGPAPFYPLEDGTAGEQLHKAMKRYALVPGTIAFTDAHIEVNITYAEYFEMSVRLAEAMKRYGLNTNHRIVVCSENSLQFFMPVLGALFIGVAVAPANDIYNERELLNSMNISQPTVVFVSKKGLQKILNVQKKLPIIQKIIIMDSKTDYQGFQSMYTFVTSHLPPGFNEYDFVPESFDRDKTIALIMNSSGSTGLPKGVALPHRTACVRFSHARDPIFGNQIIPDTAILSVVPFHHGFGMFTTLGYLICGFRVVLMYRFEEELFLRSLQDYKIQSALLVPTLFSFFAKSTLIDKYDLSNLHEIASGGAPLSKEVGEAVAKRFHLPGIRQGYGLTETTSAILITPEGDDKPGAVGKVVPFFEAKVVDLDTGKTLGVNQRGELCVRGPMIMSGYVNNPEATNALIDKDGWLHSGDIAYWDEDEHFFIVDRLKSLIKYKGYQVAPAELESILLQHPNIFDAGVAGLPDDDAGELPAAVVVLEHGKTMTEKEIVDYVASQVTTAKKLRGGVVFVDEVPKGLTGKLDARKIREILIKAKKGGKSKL
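Biochemical qHTS of compounds, final roughly 60 µM downward over six points, against 10 nM purified firefly luciferase using Km concentrations of substrates (10 uM D-luciferin, 10 uM ATP) in Tris acetate pH 7.5 buffer; luminescence output.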
KinaseGlo FLuc: Counterscreen for Luciferase (Kinase-Glo TM) Inhibition; Kinase-Glo luciferase, ATP luminescence, 8 min; Potency, µM (series often up to 38.3 µM), usual class: inhibitors; 200,000 compounds, 0.28% hits; AID 1379, 2008; also: nearly all actives have a fitted effect of over 60% in size
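Light output from Kinase-Glo luciferase with luciferin and 10 uM ATP in 50 mM imidazole pH 7.2, KCl, MgCl2, Tween 20, BSA; compound pin-delivered, 8-min ambient incubation, then luminescence read.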
Rab9 promoter act: qHTS Assay for Rab9 Promoter Activators | Huh7 Rab9 promoter-luciferase reporter, luminescence, 24 h | Potency, µM (highest dose often 9.22 µM), usual class: activators | 320,000 compounds, 2.8% hits; also: nearly all actives have a fitted effect of over 60% in size
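Rab9 promoter-driven luciferase in stably transfected Huh7 cells; 1500 cells/well rested 2 h, exposed to compound in DMSO for 24 h at 37 °C, 5% CO2. Luminescence read 10 min after adding luciferase reagent at ambient temperature.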
Numbers stand for hits; ! = not active in a repeat; [ ] = dose if it differs, or a comment. The list is not random: actives were taken first. Their share in the collection is about 7.3%. Calls follow the shape of the dose curve; as a rule, active = well fitted curve in the direction sought with a large enough effect; inconclusive = small, poorly fitted or top-dose-only effect, or another doubt; inactive = no such curve, though single readings can be large; an effect the other way counts as inactive or inconclusive.

`COc1ccc(CCNC(=O)C2(c3cccs3)CCOCC2)cc1OC` gave FLuc counter inactive.
Screening CCN(CC)c1ccc(NC(=O)C2CCCN(S(=O)(=O)c3ccc4c(c3)oc(=O)n4C)C2)c(C)c1 (stereo not drawn) returned SMN2 splice enh inactive and FLuc counter inactive.
`COc1cc(/C=C/c2ccc3cccc(O)c3n2)cc(Cl)c1OC` gave NPC1 prom act 0.631µM, FLuc counter 2.69µM and Rab9 promoter act 0.708µM.
For c1ccc(-c2noc(C34CC5CC(CC(C5)C3)C4)n2)cc1 the results were NPC1 prom act inactive, SMN2 splice enh inactive, FLuc counter inconclusive, KinaseGlo FLuc inactive and Rab9 promoter act inactive.
`COc1ccccc1OCC(=O)NCC1(N(C)C)CCCCC1` gave FLuc counter inactive.
Screening O=C(NCCCn1ccnc1)/C(=C/c1ccc(Cl)cc1)NC(=O)c1ccccc1 returned NPC1 prom act inactive, FLuc counter inactive and Rab9 promoter act inactive.
For Cc1ccc2c(c1)sc1nc(=O)n(-c3ccccc3)c(=O)n12 the results were NPC1 prom act 0.56µM, FLuc counter inconclusive and Rab9 promoter act 0.32µM.
Screening COc1ccc(C)cc1NC(=O)C(=O)NCCc1sc(-c2ccc(Cl)cc2)nc1C returned FLuc counter inactive.
Screening CC(C)(C)c1ccc(NC(=O)Nc2ccc(F)cc2)cc1 returned NPC1 prom act 1.8µM, SMN2 splice enh 13µM, FLuc counter 2.4µM, KinaseGlo FLuc inactive and Rab9 promoter act 2.5µM.
Screening O=C(CN1C(=O)c2ccccc2S1(=O)=O)c1ccc(F)cc1 returned NPC1 prom act inconclusive, FLuc counter 13µM and Rab9 promoter act inconclusive.
Screening Cc1ccc(C(=O)Nc2ccc(C(=O)N3CCCCC3)cc2)o1 returned NPC1 prom act inconclusive, FLuc counter 24µM and Rab9 promoter act inconclusive.
O=C(O)CCCN1C(=O)c2cccc3cccc(c23)C1=O was read as NPC1 prom act inactive, FLuc counter inactive and Rab9 promoter act inactive.
`N#Cc1c(NC(=O)c2cc3nc(-c4ccc(Br)cc4)cc(C(F)(F)F)n3n2)sc2c1CCCC2` gave FLuc counter inactive.
CCc1ccccc1N1C(=O)N(C)c2ccccc2S1(=O)=O was read as FLuc counter inactive.
`Cc1cccc(/C=N\NC(=O)c2ccc(Cl)cc2)c1O` gave NPC1 prom act inactive, FLuc counter 1.51µM, KinaseGlo FLuc inactive and Rab9 promoter act inconclusive.
COC(=O)c1cc(NC(=O)Nc2ccccc2)ccc1Cl was read as NPC1 prom act inactive, SMN2 splice enh inconclusive, FLuc counter 15µM, KinaseGlo FLuc inactive and Rab9 promoter act inactive.
For COc1ccc(OC)c(CCNC(=O)c2cnn(-c3ccccc3Cl)c2C2CCN(C(=O)OC(C)(C)C)CC2)c1 the results were FLuc counter inactive.
For COc1cc(-c2nnc(-c3cccs3)o2)cc(OC)c1OC the results were NPC1 prom act inactive, SMN2 splice enh inconclusive, FLuc counter inactive, KinaseGlo FLuc inactive and Rab9 promoter act inactive.
`Cc1ccc(C(=O)Nc2ccc(C(=O)O)cc2NC(=O)c2ccc(C)cc2)cc1` gave NPC1 prom act inconclusive, FLuc counter 21µM and Rab9 promoter act inactive.
`Cc1ccccc1OCCNC(=O)c1ccc2ccccc2n1` gave NPC1 prom act inconclusive, SMN2 splice enh 22µM, FLuc counter 4.8µM, KinaseGlo FLuc inactive and Rab9 promoter act 3.2µM.
COc1ccc(-c2nc(-c3cccnc3)no2)cc1OC was read as NPC1 prom act inconclusive, FLuc counter 17µM and Rab9 promoter act inconclusive.
Cn1nc(-c2ccccc2)nc1-c1ccccc1 was read as NPC1 prom act inconclusive, FLuc counter 21µM and Rab9 promoter act inconclusive.
`Cn1c(N)c(C(=O)Nc2ccc3ccccc3c2)sc1=S` gave NPC1 prom act 1.8µM, SMN2 splice enh inconclusive, FLuc counter inconclusive, KinaseGlo FLuc inactive and Rab9 promoter act 2.2µM.
`Cc1ccnc(NC(=S)NC(=O)c2cccs2)c1` gave NPC1 prom act 1.58µM, SMN2 splice enh 6.31µM, FLuc counter 4.26µM, KinaseGlo FLuc inactive and Rab9 promoter act 0.794µM.
`CCOC(=O)C1=C(O)/C(=C\c2cc(C)n(-c3ccccc3F)c2C)N=C1C` gave NPC1 prom act inactive, SMN2 splice enh inactive, FLuc counter 0.601µM, KinaseGlo FLuc inactive and Rab9 promoter act inactive.
Screening CCOC(=O)C(=O)Nc1ccc(Oc2ccccc2)cc1 returned NPC1 prom act inactive, SMN2 splice enh inactive, FLuc counter 15.1µM, KinaseGlo FLuc inactive and Rab9 promoter act inactive.
Screening CCCC(=O)Nc1cc(C)c(O)c(-c2nc3ncccc3o2)c1 returned SMN2 splice enh inactive and FLuc counter inactive.
Screening COc1cc(/C=C2\SC(=S)N(NC(=O)c3ccccc3O)C2=O)ccc1O returned NPC1 prom act inactive, FLuc counter 16.9µM and Rab9 promoter act inactive[1.84 µM].
For COC(=O)c1ccccc1NC(=O)c1cc(CN2CCOCC2)on1 the results were FLuc counter inactive.
`O=C(O)Cc1ccc(NC(=O)c2cccc(NC(=O)c3ccco3)c2)cc1` gave NPC1 prom act inactive, FLuc counter 17µM and Rab9 promoter act inactive.
For O=C(NC(=S)Nc1cccnc1Cl)c1ccc(Cl)cc1 the results were NPC1 prom act inconclusive, FLuc counter 16.9µM and Rab9 promoter act inconclusive.
O=C(Nc1ccc2c(c1)OCCO2)c1cc(F)c(F)cc1Cl was read as NPC1 prom act 2.2µM, FLuc counter 12µM and Rab9 promoter act 2.5µM.
O=C(COc1ccc(Br)cc1Br)NNC(=O)c1cccs1 was read as NPC1 prom act inactive, FLuc counter 1.9µM and Rab9 promoter act inconclusive.
O=C(Nc1ncn[nH]1)c1ccc(Cl)cc1Cl was read as NPC1 prom act inactive, SMN2 splice enh inactive, FLuc counter inactive, KinaseGlo FLuc inactive and Rab9 promoter act inactive.
CCOc1ccc2nc(SCC(=O)Nc3ccc4c(c3)OCCO4)[nH]c2c1 was read as NPC1 prom act inactive, SMN2 splice enh inactive, FLuc counter 17µM, KinaseGlo FLuc inactive and Rab9 promoter act inactive.
For COc1ccc(/C=N/NC(=O)c2nonc2N)cc1OC the results were NPC1 prom act inactive, FLuc counter inconclusive and Rab9 promoter act inactive.
`Nc1ccccc1C(=O)/C=C/c1ccc2c(c1)OCO2` gave NPC1 prom act 3.2µM, SMN2 splice enh inconclusive, FLuc counter 3.4µM, KinaseGlo FLuc 10µM! and Rab9 promoter act 3.2µM.
